Test [1] can be described thus: qHTS assay to identify small molecule antagonists of the constitutive androstane receptor (CAR) signaling pathway - cell viability counter screen (AID 1224837). Also: nearly all actives have a fitted effect of over 45% in size. The method, boiled down: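 Read-out: CellTiter-Fluor fluorescence after 23 hr at 37 C/5% CO2. Cells: HepG2 double-stable for hCAR and CYP2B6-2.2kb. Compounds tested at 15 concentrations in the presence of CITCO, final concentration 50 nM.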
(Quantitative high-throughput screening tests each substance at several concentrations.)

Test [2] in a line: qHTS assay to identify small molecule antagonists of the estrogen related receptor signaling pathway with the pleiotropic PPARgamma coactivator (PGC) from Tox21 10K library - cell viability counter screen (AID 1224840; active = well fitted cell-killing curve with a large enough effect in the repeat runs, not every such curve was filed as active; also: nearly all actives have a fitted effect of over 40% in size). The method, boiled down: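 Fluorescence read-out of CellTiter-Fluor viability reagent, added after cells had been exposed to compound in DMSO for 17.5 h at 37 C; 30 min development at 37 C/5% CO2. Cells: PGC/ERR line, 2,000/well.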

Test [3] in a line: qHTS assay to identify small molecule antagonists of the estrogen related receptor signaling pathway with the pleiotropic PPARgamma coactivator (PGC) from Tox21 10K library (AID 1224841; call rule not given here; also: actives are mostly falling curves and most rising ones were filed inactive; nearly all actives have a fitted effect of over 50% in size; also: potency is read from the fitted curve at half-maximal effect). In a few lines: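 Luminescence read-out (One-Glo luciferase reagent, 30 min at room temperature) from PGC/ERR cells exposed to DMSO-dissolved test compounds for 18 h at 37 C; cells, 2,000 per well, had been preincubated 6 h before compound transfer.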

Test [4] in a line: qHTS assay to identify small molecule agonists of the estrogen related receptor signaling pathway with the pleiotropic PPARgamma coactivator (PGC) from Tox21 10K library (AID 1224842). Also: nearly all actives have a fitted effect of over 15% in size. In a few lines: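 PGC/ERR reporter cells (NTP line) were seeded 2,000 per well, rested 6 h at 37 C/5% CO2, then pin-dosed with compounds in DMSO for 18 h at 37 C; luciferase read by One-Glo luminescence after 30 min at room temperature.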

For test [5], the target named is Thyrotropin receptor (Homo sapiens) (UniProt P16473). Kind of test: qHTS assay to identify small molecule agonists of the thyroid stimulating hormone receptor (TSHR) signaling pathway (AID 1224843; calls by dose curve; also: nearly all actives have a fitted effect of over 45% in size). The method, boiled down: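 Compounds are titrated over 15 concentrations, in triplicate, onto TSHR-HEK293 cells seeded at 800/well. Plates sit 30 min at room temperature before cAMP-d2 and anti-cAMP cryptate are added; signal is read after a further hour.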
Thyrotropin receptor (Homo sapiens), sequence (P16473 whole entry, looked up): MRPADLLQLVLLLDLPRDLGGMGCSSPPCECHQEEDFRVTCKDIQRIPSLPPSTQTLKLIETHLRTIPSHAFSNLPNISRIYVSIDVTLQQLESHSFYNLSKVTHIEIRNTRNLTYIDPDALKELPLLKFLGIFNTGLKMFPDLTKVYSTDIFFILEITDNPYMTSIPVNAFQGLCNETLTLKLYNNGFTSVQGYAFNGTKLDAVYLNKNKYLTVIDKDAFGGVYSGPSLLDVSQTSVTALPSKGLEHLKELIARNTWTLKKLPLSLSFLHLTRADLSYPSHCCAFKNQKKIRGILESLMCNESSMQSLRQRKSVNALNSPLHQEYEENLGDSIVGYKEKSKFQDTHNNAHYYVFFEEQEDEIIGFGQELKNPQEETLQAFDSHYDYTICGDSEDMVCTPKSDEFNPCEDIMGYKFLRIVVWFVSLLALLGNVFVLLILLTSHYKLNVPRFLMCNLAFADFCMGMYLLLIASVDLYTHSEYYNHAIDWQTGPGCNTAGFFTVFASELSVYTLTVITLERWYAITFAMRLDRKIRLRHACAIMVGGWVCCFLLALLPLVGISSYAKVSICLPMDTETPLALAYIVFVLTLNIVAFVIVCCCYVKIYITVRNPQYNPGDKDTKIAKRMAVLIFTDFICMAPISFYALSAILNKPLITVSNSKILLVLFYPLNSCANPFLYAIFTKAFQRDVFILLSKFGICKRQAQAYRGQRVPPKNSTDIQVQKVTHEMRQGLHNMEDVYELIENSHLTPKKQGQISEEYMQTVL

Test [6] can be described thus: qHTS assay to identify small molecule agonists of the hypoxia (HIF-1) signaling pathway - cell viability counter screen (AID 1224844; calls by dose curve; also: nearly all actives have a fitted effect of over 50% in size). In a few lines: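 CellTiter-Glo luminescence read-out, 30 min RT, taken in the same wells as the beta-lactamase HRE reporter assay; HRE-bla ME-180 cells, 0.5% dialyzed FBS, 17 hr compound treatment at 37C, 5% CO2.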
Test [7] in a line: qHTS assay to identify small molecule agonists of H2AX (AID 1224845; active = well fitted activation curve with a large enough effect in the signal ratio in the repeat runs, not every such curve was filed as active; the % refers to the signal ratio). The method, boiled down:
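Wild-type CHO-K1 cells plated overnight, then exposed 3 hr at 37C to compounds at 15 concentrations (0.76% DMSO). Lysed, then HTRF anti-pH2AX(S139)-cryptate/anti-H2AX-d2 detection after 24 hr at room temperature; emissions 665 and 620 nm.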

Test [8] in a line: qHTS assay to identify small molecule agonists of the hypoxia (HIF-1) signaling pathway (AID 1224846; active = well fitted activation curve with a large enough effect in the signal ratio in the repeat runs, not every such curve was filed as active; the % refers to the signal ratio). In a few lines:
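Beta-lactamase FRET read-out (CCF4-AM substrate) from ME-180 cells carrying an HRE-driven bla reporter, after 17 hrs compound exposure at 37C/5% CO2. Cells were seeded at 2,000 per well in 0.5% dialyzed FBS medium and preincubated 5 hrs.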

The nature of test [9]: qHTS assay to identify small molecule agonists of H2AX - cell viability counter screen (AID 1224847; calls by dose curve; also: top concentration of the series differs between compounds; nearly all actives have a fitted effect of over 30% in size). In a few lines: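 Cytotoxicity counter screen in wild-type CHO-K1 cells: a 3 hr compound treatment at 37C across 15 concentrations, followed by CellTiter-Glo luminescence to gauge viable cells.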
Test [10] in a line: qHTS assay to identify small molecule antagonists of the estrogen related receptor (ERR) signaling pathway from Tox21 library (AID 1224848). Also: nearly all actives have a fitted effect of over 50% in size. The method, boiled down:
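First, 2,000 ERR cells per well were plated and held 6 h at 37 C/5% CO2. Next, compounds in DMSO were pinned in and left 18 h at 37 C. Finally, ONE-Glo was added and luminescence read after 30 min at room temperature.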

Test [11] is described as follows: qHTS assay to identify small molecule agonists of the estrogen related receptor (ERR) signaling pathway from Tox21 library (AID 1224849; calls by dose curve; also: nearly all actives have a fitted effect of over 15% in size). The following applies: ERR reporter cell line, ONE-Glo luciferase, 18 h; at 92.4 µM (top of the series). In a few lines: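 Luminescence readout (ONE-Glo, 30 min RT) after 18 h compound exposure at 37 C of NTP-supplied ERR reporter cells; cells were plated 6 h before compound addition by pin tool.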

Test [12] can be described thus: qHTS RealTime-Glo MT Cell Viability Assay in HepG2 cells - 24 hour (AID 1224867). Also: nearly all actives have a fitted effect of over 50% in size. The method, boiled down:
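Tox21 10K library screened in qHTS format on HepG2 cells carrying RealTime-Glo reagents. Compounds were added after a 5 h preincubation, and the luminescent signal from continuous culture was measured repeatedly during 40 h treatment.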

Test [13] can be described thus: qHTS RealTime-Glo MT Cell Viability Assay in HEK293 cells - 32 hour (AID 1224868). In a few lines:
(§1)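 Luminescence generated by NanoLuc from substrate produced by living HEK293 cells served as the viability signal. Each value reflects the reading at its stated time point during continuous 40 h compound exposure at 37 C.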

A short description of test [14]: A CellTox Green Cytotoxicity Assay to monitor cytotoxicity in HEK293 cells - 0 hour (AID 1224869). Also: nearly all actives have a fitted effect of over 50% in size. The method, boiled down:
(§2)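 Read-out: fluorescence of a cell-impermeant cyanine dye staining DNA of dead cells, proportional to cytotoxicity. HEK293, 600 cells/well with reagent, compound (23 nL DMSO) added after 5 h; reads at 0, 8, 16, 24, 32, 40 h.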

Test [15] in a line: qHTS RealTime-Glo MT Cell Viability Assay in HepG2 cells - 40 hour (AID 1224870). Also: nearly all actives have a fitted effect of over 50% in size. The method, boiled down:
(§3)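 HepG2 cells mixed with RealTime-Glo MT reagents (NanoLuc plus cell-permeant prosubstrate) were seeded at 600 cells/well, incubated 5 h at 37 C/5% CO2, then pinned with compounds in DMSO; nonlytic luminescence tracked viability during 40 h treatment.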

The nature of test [16]: A CellTox Green Cytotoxicity Assay to monitor cytotoxicity in HEK293 cells - 40 hour (AID 1224871). Also: nearly all actives have a fitted effect of over 45% in size. The method, boiled down:
as §2

Test [17] is described as follows: qHTS RealTime-Glo MT Cell Viability Assay in HEK293 cells - 16 hour (AID 1224872). In a few lines: as §1
The nature of test [18]: qHTS RealTime-Glo MT Cell Viability Assay in HepG2 cells - 8 hour (AID 1224873). Also: nearly all actives have a fitted effect of over 55% in size. The method, boiled down: as §3
The target of test [19] is Nuclear receptor subfamily 1 group I member 3 (Homo sapiens) (UniProt Q14994). Kind of test: qHTS assay to identify small molecule antagonists of the constitutive androstane receptor (CAR) signaling pathway (AID 1224838).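 Also: HepG2 cells stably expressing hCAR with CYP2B6 luciferase reporter stimulated by CITCO; nearly all actives have a fitted effect of over 40% in size.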 The method, boiled down: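 Read-out: ONE-Glo luciferase luminescence after 30 min at room temperature. HepG2-CYP2B6-hCAR double-stable cells, compounds in 15-point titration plus 50 nM CITCO final, 24 h at 37 C/5% CO2.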
Nuclear receptor subfamily 1 group I member 3 (Homo sapiens), sequence (Q14994 whole entry, looked up): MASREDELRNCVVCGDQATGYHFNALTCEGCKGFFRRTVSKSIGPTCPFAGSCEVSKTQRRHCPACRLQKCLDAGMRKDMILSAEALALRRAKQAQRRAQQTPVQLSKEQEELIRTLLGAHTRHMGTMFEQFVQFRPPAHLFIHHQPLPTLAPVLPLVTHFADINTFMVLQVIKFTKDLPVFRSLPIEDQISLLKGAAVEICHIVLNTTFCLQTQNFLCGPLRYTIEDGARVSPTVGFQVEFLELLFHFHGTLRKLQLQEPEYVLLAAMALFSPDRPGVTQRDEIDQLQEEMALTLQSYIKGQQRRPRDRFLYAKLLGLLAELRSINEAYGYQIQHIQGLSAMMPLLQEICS

For test [20] the target is unchanged. Kind of test: qHTS assay to identify small molecule agonists of the constitutive androstane receptor (CAR) signaling pathway (AID 1224839).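 Also: HepG2 cells stably carrying human CAR and a CYP2B6 luciferase reporter; nearly all actives have a fitted effect of over 15% in size.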 The method, boiled down:
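Cells were plated and incubated 4 hrs, then dosed with compounds at 15 concentrations. PK11195 was added to 0.75 uM final. After 24 hrs at 37 C, luciferase luminescence was measured.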

Several values for one entry are separate records, joined by “and”; a condition that tells them apart may be missing. Equal values may be shown once. A number with no mark means an inactive call. Records with an inconclusive call do not appear. Activity calls are given as the source filed them. Unless noted, calls follow the shape of the dose curve; as a rule, active = well fitted curve in the direction sought with a large enough effect in the repeat runs; inconclusive = weak or mixed curves; inactive = no such curve, though single readings can be large; an effect the other way counts as inactive or inconclusive.
% is scaled to controls: 0 for no effect and ±100 for the full control effect.

Take `CC(C#N)CCC#N` (stereo not given): the Potency entry in test [1], in [2], in test [3], in test [5], in test [6] and in test [7] was “inactive” each time. The Potency result in [9], in [10], in [13], in test [14] and in [16] was “inactive” each time. Moreover, the compound was called inactive in [4], in test [8], in test [12], in test [15], in test [17] and in [18]. Besides, the activity change, positive = activation in test [11] is 5.4% and 2.56%.

Take `CC(NC(C)(C)C)C(=O)c1cccc(Cl)c1` (stereo not given): the Potency result in test [1], in [2], in [6], in [7], in [9] and in test [13] was “inactive” each time. The Potency result in test [14] and in test [16] was “inactive” in each case. For the same compound, the outcome in [12], in test [17] and in test [18] was inactive.

For the compound `O=c1[nH]c(=O)[nH]c(=O)[nH]1`, the Potency entry in [1], in [19], in test [20], in test [3], in test [5] and in test [6] was “inactive” in each case. In addition, the Potency result in test [7], in test [10], in test [13], in test [14] and in test [16] was “inactive” each time. Moreover, the call in test [4], in [8], in test [12], in test [15], in test [17] and in test [18] was inactive. The activity change, positive = activation in test [11] was 1.86% and -0.392%.

On to `CCC[CH2][Sn]([Cl])([Cl])[Cl]`, for which the Potency result in [19], in test [20], in test [2], in test [5], in test [6] and in [7] was “inactive” throughout. Also, the Potency result in [10], in test [13], in test [14] and in [16] was “inactive” in each case. The Potency in [3] is 31.1 µM (active). The call in test [4], in test [8], in [12], in [17] and in test [18] was inactive. Besides, the activity change, positive = activation in test [11] was 3.29% and -6.08%.

Consider `Nc1c(Cl)c(Cl)nc(C(=O)O)c1Cl`, for which the Potency result in [1], in test [5], in [6], in test [7], in test [9] and in test [13] was “inactive” each time. Also, the Potency entry in test [14] and in [16] was “inactive” each time. In addition, the call in [8], in [12], in test [15], in [17] and in test [18] was inactive.

In the case of `CCC12COCN1COC2`, the Potency entry in test [1], in test [19], in test [20], in test [5], in [6] and in [7] was “inactive” in each case. Also, the Potency result in [9], in test [13], in test [14] and in test [16] was “inactive” in each case. In addition, the compound was called inactive in [8], in test [12], in test [17] and in test [18].

Consider `CC(=O)C=C(C)C`, for which the Potency result in test [1], in [19], in test [20], in [3], in test [5] and in test [6] was “inactive” each time. In addition, the Potency result in test [7], in test [9], in test [10], in test [13], in test [14] and in [16] was “inactive” in each case. In addition, the compound was classed as inactive in [4], in [8], in test [12], in test [15], in test [17] and in [18]. The activity change, positive = activation in [11] was 0.13% and 3.17%.

For the origin of these results see PubChem BioAssay (Tox21).
